The text below walks through data of PubChem BioAssay (NCATS).

Records with an inconclusive call do not appear. Unmarked numbers belong to inactive results. Calls of active or inactive are those of the source. The call rests on the fitted dose curve; in most records, active means well fitted curve in the direction sought with a large enough effect; inconclusive means small, poorly fitted or top-dose-only effect, or another doubt; inactive means no such curve, though single readings can be large; an effect the other way counts as inactive or inconclusive.

For one experiment, the system named is MCC-13. Description: qHTS assay to identify novel small-molecules to repurpose for Merkel cell carcinoma treatment (AID 1296009). Further: nearly all actives have a fitted effect of over 60% in size. The conditions noted are these: MCC and control cell lines, CellTiter-Glo viability, 72 h; series mostly up to 46 µM. In short, it runs like this:
(§1)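 After compound transfer in DMSO, plates were kept 72 hr at 37 degree celsius. Luminescent ATP signal from CellTiter-Glo served as viability measure, normalized against DMSO and no-cell controls.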

In another experiment the test system is MCC-26. The description is as above. The conditions noted are these: MCC and control cell lines, CellTiter-Glo viability, 72 h; series mostly up to 46 µM. In short, it runs like this:
as §1

For a further experiment, the system named is MKL-2. Described as above. As to conditions: MCC and control cell lines, CellTiter-Glo viability, 72 h; series mostly up to 46 µM. The gist of the method:
as §1

The next experiment concerns UISO. The experiment is described as above. As to conditions: MCC and control cell lines, CellTiter-Glo viability, 72 h; series mostly up to 46 µM. The gist of the method:
as §1
(In general: Cellular ATP, detected with luciferase, serves as a proxy for viable cell number.)

A further experiment relates to C33A. The experiment is described as follows: Primary qHTS to identify gynecologic anti-cancer compounds using libraries of approved drugs and bioactive compounds (AID 1345084). Further: nearly all actives have a fitted effect of over 55% in size. The conditions noted are these: Gynecologic cancer cell panel viability, ATPlite luminescence, 48 h; series mostly up to 57.5 µM. The gist of the method: (§2)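 Five-concentration response, 48 h; readout is ATP-driven luciferase luminescence.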
For orientation: Quantitative high-throughput screening tests each substance at several concentrations.

The test system of a further experiment is Es-2. The description is as above. The conditions noted are these: Gynecologic cancer cell panel viability, ATPlite luminescence, 48 h; series mostly up to 57.5 µM. The gist of the method:
as §2

Another experiment relates to HeLa. The experiment is described as above. The conditions noted are these: Gynecologic cancer cell panel viability, ATPlite luminescence, 48 h; series mostly up to 57.5 µM. In short, it runs like this:
as §2

A further experiment concerns Hek293T. The experiment is described as above. The conditions noted are these: Gynecologic cancer cell panel viability, ATPlite luminescence, 48 h, control line for the selectivity index; series mostly up to 57.5 µM. In short, it runs like this: as §2
A further experiment has as its system JEG-3. The description is as above. As to conditions: Gynecologic cancer cell panel viability, ATPlite luminescence, 48 h; series mostly up to 57.5 µM. In short, it runs like this: as §2
A further experiment relates to OV90. The description is as above. As to conditions: Gynecologic cancer cell panel viability, ATPlite luminescence, 48 h; series mostly up to 57.5 µM. The gist of the method:
as §2

In the next experiment the test system is SKOV3. The description is as above. As to conditions: Gynecologic cancer cell panel viability, ATPlite luminescence, 48 h; series mostly up to 57.5 µM. In short, it runs like this:
as §2

A further experiment relates to Tov-21-G. The experiment is described as above. The conditions noted are these: Gynecologic cancer cell panel viability, ATPlite luminescence, 48 h; series mostly up to 57.5 µM. In short, it runs like this:
as §2

The next experiment concerns NIH3T3. The experiment is described as follows: qHTS assay to identify novel small-molecules to repurpose for Merkel cell carcinoma treatment (AID 1296009). Further: nearly all actives have a fitted effect of over 60% in size. The conditions noted are these: MCC and control cell lines, CellTiter-Glo viability, 72 h; series mostly up to 44.8 µM. The gist of the method:
as §1

The next experiment deals with WaGa. Described as above. The conditions noted are these: MCC and control cell lines, CellTiter-Glo viability, 72 h; series mostly up to 46 µM. The gist of the method: as §1
Another experiment has as its system CAOV3. The experiment is described as follows: Primary qHTS to identify gynecologic anti-cancer compounds using libraries of approved drugs and bioactive compounds (AID 1345084). Further: nearly all actives have a fitted effect of over 55% in size. The conditions noted are these: Gynecologic cancer cell panel viability, ATPlite luminescence, 48 h; series mostly up to 57.5 µM. In short, it runs like this:
as §2

Another experiment relates to CASKI. The description is as above. As to conditions: Gynecologic cancer cell panel viability, ATPlite luminescence, 48 h; series mostly up to 57.5 µM. In short, it runs like this:
as §2

A further experiment has as its system Tov112D. The experiment is described as above. The conditions noted are these: Gynecologic cancer cell panel viability, ATPlite luminescence, 48 h; series mostly up to 57.5 µM. The gist of the method: as §2
A further experiment has as its system MKL-1. The experiment is described as follows: qHTS assay to identify novel small-molecules to repurpose for Merkel cell carcinoma treatment (AID 1296009). Further: nearly all actives have a fitted effect of over 60% in size. The conditions noted are these: MCC and control cell lines, CellTiter-Glo viability, 72 h; series mostly up to 46 µM. In short, it runs like this:
as §1

For another experiment, the system named is PA-1. The experiment is described as follows: Primary qHTS to identify gynecologic anti-cancer compounds using libraries of approved drugs and bioactive compounds (AID 1345084). Further: nearly all actives have a fitted effect of over 55% in size. As to conditions: Gynecologic cancer cell panel viability, ATPlite luminescence, 48 h; series mostly up to 57.5 µM. In short, it runs like this: as §2
Potency means the concentration at half of the fitted maximal effect.

Regarding `CCc1cccc(CC)c1NC(=O)N1Cc2[nH]nc(NC(=O)c3ccc(N4CCN(C)CC4)cc3)c2C1`, the Potency entry in the experiment with MCC-13, in the experiment on MKL-2, in the experiment with UISO, in the experiment on C33A, in the experiment with Es-2 and in the experiment on Hek293T was “inactive” in each case. For the same compound, the Potency entry in the experiment on JEG-3, with OV90 and in the experiment on SKOV3 was “inactive” each time. Besides, the results for the Potency in the experiment with MCC-26, in the experiment on HeLa and in the experiment on Tov-21-G were 20.9 µM (active), 3.16 µM (active) and 12.6 µM (active), respectively.

For the compound `CC(C)CN(C[C@@H](O)[C@H](Cc1ccccc1)NC(=O)O[C@H]1CO[C@H]2OCC[C@H]21)S(=O)(=O)c1ccc(N)cc1`, the Potency result with MCC-13, in the experiment on MCC-26, with NIH3T3 and with UISO was “inactive” in each case.

As to `CCCCCCOC(=O)N=C(N)c1ccc(NCc2nc3cc(C(=O)N(CCC(=O)OCC)c4ccccn4)ccc3n2C)cc1`, the Potency entry with MCC-13, in the experiment on MCC-26, in the experiment on MKL-2, with UISO and with WaGa was “inactive” in each case.

In the case of `CCN(CCO)CCCOc1ccc2c(Nc3cc(CC(=O)Nc4cccc(F)c4)[nH]n3)ncnc2c1`, the Potency result in the experiment with MCC-13, with MCC-26, in the experiment with UISO, with C33A, in the experiment on Es-2 and in the experiment on HeLa was “inactive” each time. Besides, the Potency result in the experiment with Hek293T, with JEG-3, in the experiment with SKOV3 and with Tov-21-G was “inactive” each time.

On to `O=C(Nc1ccc(OC(F)(F)F)cc1)c1sccc1NCc1ccnc2ccccc12`, for which the Potency result with MCC-13, with MCC-26, in the experiment with C33A, in the experiment with CAOV3, in the experiment on CASKI and in the experiment with Es-2 was “inactive” each time. The Potency result in the experiment with HeLa, with Hek293T, with JEG-3, in the experiment with SKOV3, with Tov-21-G and in the experiment with Tov112D was “inactive” in each case.

Consider `Cc1ccccc1-n1c(Cn2nc(-c3cccc(O)c3)c3c(N)ncnc32)nc2cccc(C)c2c1=O`, for which the Potency is 18.7 µM (active) with MCC-13; 1.05 µM (active) in the experiment on MKL-1; 10.5 µM (active) in the experiment with MKL-2; 10.5 µM (active) with UISO; 0.118 µM (active) in the experiment on WaGa. The Potency entry with NIH3T3, in the experiment with C33A, in the experiment on CASKI, in the experiment on Es-2, with HeLa and in the experiment on Hek293T was “inactive” in each case. Besides, the Potency result with JEG-3, in the experiment with OV90, with PA-1, with SKOV3, in the experiment with Tov-21-G and with Tov112D was “inactive” throughout.

With `O=C(Nc1ccccc1)Nc1ccc(-c2ccc(C(=O)[C@H]3CCC[C@H]3C(=O)O)cc2)cc1`, the Potency result in the experiment on MCC-13, with MKL-1, in the experiment on MKL-2, in the experiment on UISO and with WaGa was “inactive” each time.

As for `C[C@H]1O[C@@H](n2cc(F)c(=O)[nH]c2=O)[C@H](O)[C@H]1O`, the Potency result in the experiment with MCC-13, in the experiment with MKL-1 and in the experiment with MKL-2 was “inactive” each time.

For the compound `Cc1ccc2c(c1)C(=O)[C@]1(O)CCN(c3ccccc3)C1=N2`, the Potency result with MCC-13, in the experiment with MCC-26, in the experiment with MKL-2, with UISO, in the experiment with C33A and with CASKI was “inactive” throughout. The Potency entry in the experiment on Es-2, in the experiment on HeLa, in the experiment on Hek293T, in the experiment on JEG-3, with OV90 and in the experiment on PA-1 was “inactive” in each case. Moreover, the Potency entry in the experiment on SKOV3 and in the experiment on Tov112D was “inactive” throughout.

Regarding `C=C[C@@H]1CN2CCC1C[C@@H]2C(O)c1ccnc2ccc(OC)cc12` (some centres undefined), the Potency result in the experiment with MCC-13, in the experiment with MKL-1, with MKL-2, with UISO and in the experiment on WaGa was “inactive” each time.

For `CN(C)CCCNC(=O)c1ccc(-c2cc(O)c3ncccc3c2)cc1`, the Potency entry in the experiment on MCC-13, with MCC-26, in the experiment on C33A, in the experiment with CAOV3, in the experiment on CASKI and in the experiment with Es-2 was “inactive” throughout. Also, the Potency entry in the experiment with HeLa, with Hek293T, in the experiment with JEG-3 and in the experiment on SKOV3 was “inactive” throughout.

`CON(C)C(=O)N1N=C(c2cc(F)ccc2F)S[C@]1(CCCN)c1ccccc1`: the Potency in the experiment on MCC-13 is 0.0093 µM (active). The Potency result in the experiment with MKL-1, in the experiment with MKL-2, with UISO and in the experiment on WaGa was “inactive” each time.

As to `C[C@@H]1CCO[C@H]2Cn3cc(C(=O)NCc4ccc(F)cc4F)c(=O)c(O)c3C(=O)N12`, the Potency entry in the experiment on MCC-13, in the experiment with MCC-26, in the experiment on UISO and in the experiment on JEG-3 was “inactive” in each case. Moreover, the Potency in the experiment with Tov-21-G was 25.1 µM (active).

Take `CC=C(C(=CC)c1ccc(O)cc1)c1ccc(O)cc1`: the Potency entry with MCC-13, with MKL-1, in the experiment on MKL-2, in the experiment on UISO and in the experiment on WaGa was “inactive” throughout.

Turning to `Cc1nc(NC(=O)N2CCC[C@@H]2C(N)=O)sc1-c1csc(C(C)(C)C)n1`, the Potency result with MCC-13, with MKL-1 and with MKL-2 was “inactive” each time.

In the case of `CN(C)S(=O)(=O)c1ccc2c(c1)C(=Cc1cc3c([nH]1)CCCC3)C(=O)N2`, the Potency entry with MCC-13, in the experiment on MCC-26, in the experiment with MKL-2, in the experiment on UISO and in the experiment on WaGa was “inactive” in each case.

In the case of `CC1(COc2ccc3c(c2)ncn3-c2ccc3cccc(N4CCC(N)CC4)c3n2)COC1`, the Potency was 18.7 µM (active) in the experiment on MCC-13; 18.7 µM (active) with MKL-2; 28.2 µM (active) in the experiment with Es-2; 20 µM (active) in the experiment with HeLa; 20 µM (active) with Hek293T; 8.91 µM (active) with PA-1.

In the case of `COc1ccc(-c2ccc3ncc4c(c3c2)n(-c2ccc(N3CCNCC3)c(C(F)(F)F)c2)c(=O)n4C)cn1`, the Potency with MCC-26 is 0.372 µM (active); in the experiment on MKL-1, 0.0296 µM (active); in the experiment with MKL-2, 0.0418 µM (active); in the experiment with UISO, 0.0235 µM (active); with C33A, 11.2 µM (active); in the experiment with CASKI, 0.794 µM (active). Also, the Potency in the experiment with HeLa was 1.12 µM (active); in the experiment with OV90, 31.6 µM (active); in the experiment with PA-1, 0.316 µM (active); with Tov-21-G, 35.5 µM (active); in the experiment on Tov112D it was 15.8 µM (active).

For the compound `Nc1ncnc2c1c(-c1cccc(OCc3ccccc3)c1)cn2C1CC(CN2CCC2)C1` (centres undefined), the Potency entry in the experiment on MCC-13, with MKL-1, in the experiment with MKL-2 and in the experiment on WaGa was “inactive” in each case. Moreover, the Potency was 28.2 µM (active) with CASKI; 14.1 µM (active) in the experiment with Hek293T; 22.4 µM (active) with OV90; 14.1 µM (active) with PA-1; 35.5 µM (active) in the experiment with Tov-21-G.

In the case of `CC(=O)Nc1cccc(-n2c(=O)n(C3CC3)c(=O)c3c(Nc4ccc(I)cc4F)n(C)c(=O)c(C)c32)c1`, the Potency entry in the experiment on MCC-26, in the experiment with MKL-1, in the experiment on MKL-2, in the experiment with UISO, with WaGa and in the experiment on C33A was “inactive” in each case. Besides, the Potency entry in the experiment on CASKI, in the experiment with HeLa, in the experiment with Hek293T, in the experiment on JEG-3, in the experiment with PA-1 and with SKOV3 was “inactive” in each case. Also, the Potency result with Tov-21-G and with Tov112D was “inactive” throughout.

`COc1cc2nc(-c3cc(F)ccc3O)nc(N[C@@H]3CNC[C@@H]3C(C)(C)O)c2cc1OC`: the Potency with MCC-13 is 20.9 µM (active); in the experiment with MKL-2 it was 9.35 µM (active).

In the case of `O=C(c1ccc(C=Cc2n[nH]c3ccccc23)cc1)N1CCNCC1`, the Potency entry in the experiment on MCC-13 and with MKL-2 was “inactive” each time.
